KLK7 zymogen act = activates the human kallikrein-7 zymogen | purified proKLK7, EDANS-DABCYL substrate fluorescence; 100% is mature enzyme control, 0% vehicle | AID 652039 | activation, % at 7 µM | 0.9% of 370,000 active;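 active means activation above the mean of all tested compounds plus 3 SD, computed per campaign excluding outliers beyond control limits, cut at about 13% in these data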
Target sequence (P49862 whole entry, looked up): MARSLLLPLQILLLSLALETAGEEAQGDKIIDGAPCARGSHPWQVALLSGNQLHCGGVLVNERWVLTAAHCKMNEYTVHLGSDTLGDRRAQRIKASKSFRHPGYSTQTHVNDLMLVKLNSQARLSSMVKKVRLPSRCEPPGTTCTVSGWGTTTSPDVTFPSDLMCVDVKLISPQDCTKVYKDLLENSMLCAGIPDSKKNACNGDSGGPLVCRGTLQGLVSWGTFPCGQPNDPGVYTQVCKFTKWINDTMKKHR
sPLA2-III inh = Blocks human group III sPLA2 activity | Q9NZ20 | QFRET BODIPY PC-A2 liposome hydrolysis, fluorescence | 0.56% of 370,000 active | inhibition, % at 12.2 µM | AID 743126;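 active means inhibition above mean plus 3 SD of compounds lying within the high and low control bounds, cut at about 19% in these data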;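 further: 0% = median of test compound wells and 100% = no enzyme DMSO wells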
ADAM17 inh = ADAM17 inhibition, QFRET primary screen; P78536; recombinant ADAM17, EDANS/DABCYL FRET peptide cleavage; inhibition, % at 6.95 µM; 0.83% of 370,000 active;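 active means inhibition above the mean of compounds lying between control limits plus 3 SD, set per campaign, cut at about 8.5% in these data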;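 further: 0% = DMSO-only wells as the low control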
ADAM10 inh = ADAM10 inhibition, QFRET primary screen. O14672. inhibition, % at 7 µM. 0.62% of 370,000 active. recombinant ADAM10, EDANS/DABCYL FRET peptide cleavage, 3 h;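 active means inhibition above a per-campaign cutoff equal to the mean of compounds falling between control-based bounds plus 3 SD, cut at about 20% in these data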;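 further: 0% = DMSO wells while the 100% control is not disclosed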
PLCb3 inh = inhibitors of human phospholipase C beta3; Purified PLC-beta3, fluorogenic substrate, fluorescence; inhibition, % at 12.2 µM; 0.18% of 370,000 active; AID 720704; in the data active means inhibition above about 11%;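 further: 0% = median of compound wells on plate and 100% = full blocker control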
PLCg1 inh = blocks human PLC-gamma1 enzyme activity | P19174 | purified PLC-gamma1, fluorogenic substrate, fluorescence | inhibition, % at 12.2 µM | 0.84% of 370,000 active; in the data active means inhibition above about 9.5%
ADAM10 ctr = counter-screen for ADAM17 exosite inhibitors: inhibitors of human ADAM10. shares compounds with ADAM17 inh. recombinant ADAM10, EDANS/DABCYL FRET peptide cleavage, 3 h. inhibition, % at 6.95 µM. 47% of 2,900 active. AID 743256;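 active means mean inhibition over the triplicate runs exceeds the activity threshold set in the earlier primary screen, cut at about 20% in these data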;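 further: 0% = DMSO wells and 100% = marimastat wells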
ADAM17 confirm = confirmation of inhibitors of human ADAM17. shares compounds with ADAM17 inh. recombinant ADAM17, EDANS/DABCYL QFRET peptide cleavage. inhibition, % at 6.95 µM. 65% of 2,900 active. AID 743257;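 active means mean inhibition across replicates above the hit cutoff set in the primary screen, cut at about 8.5% in these data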;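 further: 0% = DMSO wells and 100% = marimastat wells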
Starred values were filed as active, the others as inactive; / = no result given. Only some compounds are listed: those with a hit (about 3.4% of all), similar ones and a draw of the others.

SMILES	KLK7 zymogen act	sPLA2-III inh	ADAM17 inh	ADAM10 inh	PLCb3 inh	PLCg1 inh	ADAM10 ctr	ADAM17 confirm
COc1ccc(Oc2cccc3c2S(=O)(=O)N(C2CC2)C[C@@H](COCc2ccccc2)O3)cc1	0	2	2	3	-3	-4	/	/
COc1ccc(-c2cc(C3CCN(C(=O)OC(C)(C)C)CC3)[nH]n2)cc1	1	-21	1	10	4	0	/	/
CCC(C(=O)Nc1cccc(C(F)(F)F)c1)c1ccccc1 (configuration not stated)	0	-9	8.7*	14	2	1	20*	9.4*
CCCCCCC12C(=Cc3cc4c(cc31)OCCO4)c1cc(OC)c(OC)cc1C(CC(=O)NCc1ccccc1)N2C(=O)OC (configuration not stated)	0	-5	-6	-25	-29	-24	/	/
CN(Cc1ccccc1)C(=O)OCc1cn(Cc2ccc(F)cc2)nn1	0	5	1	3	-1	4	/	/
CN(CCOC(=O)CSc1ccccc1)C1CN(Cc2cn(Cc3ccccc3F)nn2)S(=O)(=O)C1 (configuration not stated)	0	-7	-2	2	-2	0	/	/
O=C(CN1CCN(c2cccc(C(F)(F)F)c2)CC1)Nc1cccc(C(F)(F)F)c1	0	9	8.8*	13	-2	5	24*	12*
Cc1ccc(C)c(S(=O)(=O)N(C)c2ccc(OC(=O)CN3C(=O)NC4(CCCC4)C3=O)cc2)c1	0	-7	1	-5	-4	1	/	/
COC(=O)c1ccc(Cn2ccc3ccc(-c4ccc5ccn(Cc6ccc(C(=O)OC)cc6)c5c4)cc32)cc1	0	5	-7	-20	-105	-78	/	/
Nc1[nH]c(C(=O)c2ccc(Br)cc2)c(-c2ccc(Br)cc2)c1C(=O)NCCc1c[nH]c2ccccc12	0	-22	0	-5	-8	-5	/	/
N#Cc1c(-c2ccccc2)c(-c2ccccc2)nn(CC(=O)NNC(=O)Nc2ccc(Cl)c(Cl)c2)c1=O	2	-23	15*	9	-1	-5	27*	18*
Cc1ccccc1OCCC(=O)OCC(=O)Nc1cc(S(=O)(=O)N2CCOCC2)ccc1Cl	1	-10	11*	18	4	2	7	7
O=C(OCc1cn(Cc2cc(F)ccc2F)nn1)N1CCOCC1	0	-1	-4	-4	1	0	/	/
COc1ccc(S(=O)(=O)Nc2ccc3ccccc3c2)cc1C	-1	-57	10*	19	1	2	29*	18*
CCc1ccc(NC(=O)C(=O)NNC(=O)c2cccc(OC)c2)cc1	0	3	1	14	-5	-2	/	/
c1ccc(C2CC(c3ccccc3)n3ncnc3N2)cc1 (configuration not stated)	0	4	-4	-8	-2	-2	/	/
COc1cc(NCc2ccccc2)c2ncn(Cc3ccccc3)c2c1	0	10	12*	15	-1	1	14	7
O=C(CSc1nc2cc(Cl)ccc2s1)Nc1cccc(S(=O)(=O)N2CCOCC2)c1	0	-36	11*	20	2	5	20*	10*
O=C(c1cn(Cc2ccccc2)nc1-c1ccc(Cl)cc1)N1CCN(c2ccccn2)CC1	1	-16	9.5*	0	-5	3	16	6
Cc1cccnc1NC(=S)NCCc1ccccc1	1	16	-15	-31	-7	3	/	/
Cc1ccccc1OCC(=O)Nc1ccc(C)c(S(=O)(=O)N2CCCCCC2)c1	-1	-17	8.7*	12	10	9	26*	13*
COc1cccc(OC[C@@H](O)CN2CCC(C(O)(c3ccccc3)c3ccccc3)CC2)c1	-1	-30	2	-2	5	1	/	/
COC(=O)[C@]12C[C@H](CC(=O)NCc3ccccc3)C(=O)N(Cc3cccc4ccccc34)C1=C[C@H](C1CCCC1)O[C@@H]2C	1	-3	10*	17	2	7	25*	17*

Source: PubChem BioAssay
